This is an account of results in PubChem BioAssay AID504890 (The Scripps Research Institute Molecular Screening Center, 2011).

Active and inactive are the calls of the source.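 How the source made its calls: active means EC50 at or below 10 µM; inactive means EC50 above 10 µM.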

This assay in a line: polarization artefacts in absence of PKA proteins – biochemical, fluorescence polarization, 1536-well HTS, artefact control for PKA-R2B complex activator project, dose response (AID 504890). Conditions: Cy5-IP20 FP artifact counterscreen, no PKA-R2B complex.
In general, EC50 refers to the concentration at which the effect is half-maximal. Regarding `CCCC(=O)Nc1ncnc2c1ncn2[C@@H]1O[C@@H]2OP(=O)(O)OC[C@H]2[C@H]1OC(=O)CCC`, the EC50 is > 114 µM (inactive). Consider `Nc1ncnc2c1nc(Sc1ccc(Cl)cc1)n2[C@@H]1O[C@@H]2COP(=O)(O)O[C@H]2[C@H]1O`, for which the EC50 was > 114 µM (inactive). For `CCOP1(=O)OCC2OC(n3cnc4c(N)ncnc43)C(O)C2O1` (centres undefined), the EC50 was > 114 µM (inactive). With `CCCC(=O)Nc1ncnc2c1ncn2[C@@H]1O[C@@H]2COP(=O)(O)O[C@H]2[C@H]1OC(=O)CCC`, the EC50 is > 114 µM (inactive). On to `O=S(=O)(O)c1cccc2c(N=Nc3ccc(O)c4ncccc34)cccc12`, for which the EC50 is > 114 µM (inactive).

Consider `CN(C)c1ccc(N=Nc2ccc(S(=O)(=O)O)cc2)c2ccccc12`, for which the EC50 is > 114 µM (inactive). Take `Nc1nc2c(nc(Br)n2[C@@H]2O[C@@H]3COP(=O)(O)O[C@H]3[C@H]2O)c(=O)[nH]1`: the EC50 was > 114 µM (inactive). Take `Nc1ncnc2c1nc(Br)n2[C@@H]1O[C@@H]2COP(=O)(O)O[C@H]2[C@H]1O`: the EC50 was > 114 µM (inactive). As to `O=C(O)c1sccc1SCc1ccc(Cl)cc1Cl`, the EC50 is > 114 µM (inactive).
